The full list was thinned out, with hits kept by preference.
mHTT CaM bind – disrupts binding of mutant huntingtin to calmodulin. AlphaScreen His-mHTT/GST-CaM binding, luminescence. 190,000 compounds, 3.6% hits. P42858. AID 1671202. inhibition, % at 15 µM
Target sequence (P42858 whole entry, looked up, change not shown): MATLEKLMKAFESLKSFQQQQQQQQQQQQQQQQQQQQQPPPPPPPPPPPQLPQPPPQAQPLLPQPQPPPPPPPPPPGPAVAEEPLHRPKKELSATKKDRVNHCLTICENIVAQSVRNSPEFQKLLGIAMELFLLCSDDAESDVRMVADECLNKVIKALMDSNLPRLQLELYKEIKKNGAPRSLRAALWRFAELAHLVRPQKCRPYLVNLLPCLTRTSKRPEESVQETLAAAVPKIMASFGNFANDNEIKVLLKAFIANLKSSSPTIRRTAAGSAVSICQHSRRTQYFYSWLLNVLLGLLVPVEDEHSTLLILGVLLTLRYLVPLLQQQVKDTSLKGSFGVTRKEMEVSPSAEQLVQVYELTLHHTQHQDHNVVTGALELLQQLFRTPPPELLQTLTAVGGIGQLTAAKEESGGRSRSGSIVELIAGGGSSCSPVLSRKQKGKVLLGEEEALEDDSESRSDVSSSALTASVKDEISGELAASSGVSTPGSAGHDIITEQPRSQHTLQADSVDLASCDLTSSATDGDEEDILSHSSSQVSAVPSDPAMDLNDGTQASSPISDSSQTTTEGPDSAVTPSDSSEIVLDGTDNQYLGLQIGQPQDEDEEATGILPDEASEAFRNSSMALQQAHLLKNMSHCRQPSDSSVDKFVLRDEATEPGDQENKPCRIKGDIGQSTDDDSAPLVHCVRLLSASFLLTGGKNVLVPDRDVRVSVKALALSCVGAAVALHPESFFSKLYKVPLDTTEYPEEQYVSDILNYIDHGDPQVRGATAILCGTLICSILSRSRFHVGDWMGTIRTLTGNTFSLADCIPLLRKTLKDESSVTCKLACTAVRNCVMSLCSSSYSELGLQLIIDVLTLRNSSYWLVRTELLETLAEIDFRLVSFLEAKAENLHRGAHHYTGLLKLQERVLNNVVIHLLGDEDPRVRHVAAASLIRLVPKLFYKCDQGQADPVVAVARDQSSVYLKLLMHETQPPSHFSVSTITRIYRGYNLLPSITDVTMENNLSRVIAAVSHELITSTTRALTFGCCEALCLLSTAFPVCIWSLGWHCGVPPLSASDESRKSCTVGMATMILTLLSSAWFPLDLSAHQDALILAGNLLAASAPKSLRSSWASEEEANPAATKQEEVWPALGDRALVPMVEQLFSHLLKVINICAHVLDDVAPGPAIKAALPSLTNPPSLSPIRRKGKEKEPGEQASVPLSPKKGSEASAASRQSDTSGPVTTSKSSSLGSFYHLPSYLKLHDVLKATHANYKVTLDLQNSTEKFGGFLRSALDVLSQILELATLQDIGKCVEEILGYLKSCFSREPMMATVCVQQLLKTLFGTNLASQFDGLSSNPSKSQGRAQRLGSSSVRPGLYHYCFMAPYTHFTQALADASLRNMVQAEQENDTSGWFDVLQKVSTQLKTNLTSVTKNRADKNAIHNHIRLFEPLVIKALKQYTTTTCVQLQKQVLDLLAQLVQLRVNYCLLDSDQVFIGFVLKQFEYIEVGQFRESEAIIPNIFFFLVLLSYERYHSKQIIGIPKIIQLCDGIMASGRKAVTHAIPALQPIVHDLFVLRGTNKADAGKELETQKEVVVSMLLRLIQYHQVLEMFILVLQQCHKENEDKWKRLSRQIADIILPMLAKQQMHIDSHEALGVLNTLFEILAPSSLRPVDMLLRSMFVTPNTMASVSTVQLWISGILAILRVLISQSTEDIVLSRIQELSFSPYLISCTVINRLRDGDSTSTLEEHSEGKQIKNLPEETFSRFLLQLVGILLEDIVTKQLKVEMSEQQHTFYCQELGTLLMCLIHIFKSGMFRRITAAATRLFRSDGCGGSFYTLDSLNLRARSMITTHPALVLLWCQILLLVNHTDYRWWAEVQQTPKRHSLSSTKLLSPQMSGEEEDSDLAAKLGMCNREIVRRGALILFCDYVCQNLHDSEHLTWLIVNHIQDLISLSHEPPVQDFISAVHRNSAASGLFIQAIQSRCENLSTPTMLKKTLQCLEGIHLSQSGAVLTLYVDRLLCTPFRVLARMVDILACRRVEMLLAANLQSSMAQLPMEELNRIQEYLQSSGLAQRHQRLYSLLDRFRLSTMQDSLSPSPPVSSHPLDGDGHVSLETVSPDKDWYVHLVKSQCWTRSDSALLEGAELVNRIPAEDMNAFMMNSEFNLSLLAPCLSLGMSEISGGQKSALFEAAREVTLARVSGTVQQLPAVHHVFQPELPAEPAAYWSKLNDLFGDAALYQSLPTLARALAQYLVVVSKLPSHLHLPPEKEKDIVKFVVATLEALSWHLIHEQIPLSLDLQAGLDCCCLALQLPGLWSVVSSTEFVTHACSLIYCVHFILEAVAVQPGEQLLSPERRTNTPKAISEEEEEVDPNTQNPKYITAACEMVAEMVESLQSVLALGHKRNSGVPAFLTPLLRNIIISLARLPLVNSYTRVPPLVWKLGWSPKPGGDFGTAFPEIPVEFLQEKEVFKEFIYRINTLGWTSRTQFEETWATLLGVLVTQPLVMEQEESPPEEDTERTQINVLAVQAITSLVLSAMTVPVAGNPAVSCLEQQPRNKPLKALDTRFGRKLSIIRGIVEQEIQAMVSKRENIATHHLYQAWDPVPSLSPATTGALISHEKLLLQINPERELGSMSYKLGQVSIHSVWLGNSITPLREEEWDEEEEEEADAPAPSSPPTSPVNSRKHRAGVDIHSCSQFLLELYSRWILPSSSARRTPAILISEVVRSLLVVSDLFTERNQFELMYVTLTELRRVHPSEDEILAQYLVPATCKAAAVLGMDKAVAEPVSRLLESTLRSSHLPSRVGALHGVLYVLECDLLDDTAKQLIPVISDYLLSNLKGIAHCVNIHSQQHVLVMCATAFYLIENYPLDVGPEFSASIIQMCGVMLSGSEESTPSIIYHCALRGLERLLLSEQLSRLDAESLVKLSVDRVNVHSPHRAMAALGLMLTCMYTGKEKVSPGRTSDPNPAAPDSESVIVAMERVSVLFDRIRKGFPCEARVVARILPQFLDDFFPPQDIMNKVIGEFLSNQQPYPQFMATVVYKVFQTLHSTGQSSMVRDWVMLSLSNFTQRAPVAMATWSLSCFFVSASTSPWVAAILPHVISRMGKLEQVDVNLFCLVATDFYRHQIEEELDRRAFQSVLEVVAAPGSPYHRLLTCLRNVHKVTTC
Pf apPOL block – Pf-apPOL DNA polymerase inhibition; Recombinant Pf-apPOL, molecular beacon fluorescence, 1.5 h; inhibition, % at 10 µM; 210,000 compounds, 0.25% hits
Each line names hits and unclear results; the compound was inactive in the other large screens; ! = a repeat was not active. Cut-off read from the data, not from the text of the source: active = inhibition above about 50%; inactive = the rest.

COc1ccc(-n2ccn3cc(-c4ccc(Cl)cc4)nc3c2=O)cc1	none
Cc1ccc(NC(=O)C2C(C=C(Cl)Cl)C2(C)C)cc1C (centres undefined)	none
COc1ccc(C(CCN2CCCC(C)C2)c2c(OC)cc(OC)c3c2OC(=O)CC3c2cc(OC)c(OC)c(OC)c2)cc1 (centres undefined)	mHTT CaM bind 54
CC(CCC(=O)NN=Cc1c[nH]c2ccccc12)C1CCC2C3C(O)CC4CC(O)CCC4(C)C3CCC12C (centres undefined)	mHTT CaM bind 100.1
CNC1C(O)C(NC)C2OC3(O)C(=O)CC(C)OC3OC2C1O (centres undefined)	Pf apPOL block 83.0 (no result: mHTT CaM bind)
O=Cc1ccc(-c2c(-c3ccccc3)oc3c2C(OCCCCO)CCC3)o1 (centres undefined)	mHTT CaM bind 61
Cc1ccc2cc3cc(C(=O)Nc4cccc([N+](=O)[O-])c4C)oc3nc2c1	none
CCCCNC(=O)OCCCN1CCC2(CCC(c3ccccc3)CC2)C1=O (centres undefined)	none
Cc1noc(-c2nn(C)c3c2CN(S(=O)(=O)c2cccc(C(F)(F)F)c2)CC3)n1	none
N#CC(=Cc1cccs1)C(N)=O	none (no result: mHTT CaM bind)
CCOc1cc(/C=C2\C(=O)NN(c3cccc(Br)c3)C2=O)cc(Cl)c1OCC	mHTT CaM bind 98
Cc1cc(F)ccc1NC(=O)Cc1nnc(-c2ccc3ncccc3c2)o1	none
O=[N+]([O-])c1ccccc1S(=O)(=O)Nc1ccc(Cl)c(Cl)c1	none
O=C(/C=C/c1ccccc1)Nc1c(-c2ccccc2)nc2ccccn12	mHTT CaM bind 61
O=C1COc2ccc(Cl)cc2N1Cc1nc(-c2ccc(F)cc2)no1	none
O=c1c(NCCN2CCCC2)nc2ccncc2n1Cc1ccccc1	none
Cc1ccc2cccc(OCc3ccccc3)c2n1	none
O=S(=O)(NCCCc1nc2ccccc2[nH]1)c1ccc(Cl)cc1	none
COc1cc([N+](=O)[O-])cc2c1NC(c1cccc(Cl)c1Cl)C1CC=CC21 (centres undefined)	none
O=C(O)/C=C/c1cn(-c2ccccc2)nc1-c1ccc(Cl)cc1	none
COC(=O)C1=C(C(=O)OC)SC2(S1)C(C(=O)OC)=C(C(=O)OC)SC1=C2c2cc(OC)ccc2NC1(C)C	mHTT CaM bind 62.6 (no result: Pf apPOL block)
COC(=O)COc1ccc2c(c1)OC(=CC=Cc1ccccc1)C2=O	none
OC(C#CC12CC3CC(CC(C3)C1)C2)c1cccnc1 (centres undefined)	none
CCC(C)NC(=O)CSc1nc2ccsc2c(=O)n1-c1ccc(Br)cc1 (centres undefined)	none
CCN(CC)c1ccc(C(Nc2ccccn2)c2ccc3cccnc3c2O)cc1 (centres undefined)	mHTT CaM bind 100.0
CCC(=O)N1CCc2cc(Br)cc(S(=O)(=O)Nc3cccc(SC)c3)c21	none
COc1cc(C2CC(=O)Nc3n[nH]c(C)c32)ccc1OCc1cccc(C)c1 (centres undefined)	none
O=C1CCCC2=C1C(c1ccccc1)C1C(=O)c3ccccc3C1=N2 (centres undefined)	none
Cc1ccc(Oc2ccc(C(=O)N3CCOCC3)cc2)nn1	none
CCn1cc(C2=CCN(C(=O)Nc3ccc(F)cc3F)CC2)c2cccnc21	none
COc1cccc(-c2nc(C3CCN(C(=O)c4ccnn4C)CC3)no2)c1	none
COc1ccc(NC(=O)C2CCN(c3nnc(-c4ccc(C)cc4)o3)CC2)cc1	none
O=C1Nc2ccccc2OC1C(=O)N1CCN(c2cccc(Cl)c2)CC1 (centres undefined)	none
O=C(Nc1c(-c2ccccc2)nc2ccccn12)c1cccnc1	none
CCC(C)NC(=O)c1cnn2c(C)c(Cc3c(C)cc(C)cc3C)c(C)nc12 (centres undefined)	none
CCc1ccc(O)c(N=Cc2cc(I)ccc2O)c1	mHTT CaM bind 54.0
CCCCC(=O)NC(c1ccccc1Cl)c1ccc2cccnc2c1O (centres undefined)	mHTT CaM bind 99
O=S(=O)(c1cccn2cnnc12)N(Cc1cccc(F)c1)c1ccc(F)c(F)c1	none
CC(C)(C)c1cc(-c2cc(C(C)(C)C)c(O)c(C(C)(C)C)c2)cc(C(C)(C)C)c1O	none (no result: mHTT CaM bind)
O=C(Nc1cccc(F)c1)c1ccc(N2CCC(NCc3cc(Cl)ccc3O)C2)nc1 (centres undefined)	mHTT CaM bind 70.1
CCCCC[C@@H](C)N1C[C@@H](COCc2ccccc2)Oc2cc(N3CC[C@H](N(C)C)C3)ccc2S1(=O)=O	mHTT CaM bind 100
CC(C)c1ccc(CN2CC(C(=O)Nc3nc4ccccc4s3)CC2=O)cc1 (centres undefined)	mHTT CaM bind 100
COc1cc(N2Cc3ccccc3C2)ccc1/C=C(\C#N)C(=O)NCc1ccco1	none
COc1ccc(C2=C/C(=C3/c4ccccc4-c4ncccc43)C(=O)O2)c(OC)c1	none
COc1ccc(CNC(=O)c2nc(-c3ccc(C)cc3)n3c2CCCCC3)cc1	mHTT CaM bind 54.2
CCc1nn(-c2ccc(C)cc2)c(CC)c1C(=O)N1CCN(CC)CC1	none
Cc1ccc(-c2nnc(C)c(NCc3ccc(C)o3)n2)cc1	none
N=C1NC(=O)/C(=C/c2ccccc2Br)S1	none
Cc1noc(C)c1CC(=O)N1CCCn2cc(-c3ccccc3F)nc21	none
Cc1ccc(CC(=O)Nc2nnc(C3CC(=O)N(c4ccc(F)cc4)C3)o2)cc1 (centres undefined)	none
Cn1cc(CN2CCC(C(=O)NCCCN3CCCC3)CC2)c2cc(Cl)ccc21	mHTT CaM bind 54.7
Cc1ccsc1C(=O)Nc1cccn2nc(C(C)C)nc12	none
CCOc1ccc(S(=O)(=O)N=C(Nc2ccccn2)c2ccccc2)cc1	none
CCOCCCNC(=O)c1ccc2c(c1)ncn2-c1ccc(C)c(Cl)c1	mHTT CaM bind 84
COc1cc(/C=C2\C(=O)Nc3ccc(Br)cc32)cc(Cl)c1O	mHTT CaM bind 100.0
O=C(NCCN1CCCCC1)C1CCCN(c2nnc3ccccn23)C1 (centres undefined)	none
c1ccc(CC2COC(C3=N[C@@H](Cc4ccccc4)CO3)=N2)cc1 (some centres undefined)	none (no result: Pf apPOL block)
COCCNC(=O)Cc1ccc(NC(=O)c2ccccc2C(F)(F)F)cc1	none
COc1cc(CNC2CCCCCC2)c([N+](=O)[O-])cc1OC	none
Nc1ccc(Cl)c2c1C(=O)c1ccccc1C2=O	mHTT CaM bind 59.0
COC(=O)Oc1c(Br)cc2oc(=O)sc2c1[N+](=O)[O-]	mHTT CaM bind 85.9
O=C(C[C@H]1C(=O)N(c2ccc(Br)cc2)C[C@@H]1Cc1ccccc1)Nc1ccccc1	mHTT CaM bind 50.8
COc1cc(/C=C2\Sc3ccccc3C2=O)cc(Br)c1O	mHTT CaM bind 59
Cc1ccc(NC(=O)c2ccc([N+](=O)[O-])c(C)c2)cc1Cl	none
O=C(c1ccc[nH]1)N1CCC2(CC1)NC(=O)N(Cc1ccc(Cl)cc1)C2=O	none
O=C(Nc1sc2c(c1C(=O)N1CCCCCC1)CCC2)c1ccccc1F	none
Cc1ccc(-c2nc(CN3CCN(C(=O)c4ccc(F)cc4)CC3)no2)cc1	none
CCOc1cccc(C2CC(c3ccc(Cl)cc3)=NC3(CCN(C(C)=O)CC3)N2)c1O (centres undefined)	none
NS(=O)(=O)c1ccc(NC(NC(=O)c2cccc(Cl)c2)C(Cl)(Cl)Cl)cc1 (centres undefined)	none
CC(=O)c1ccc(NC(=O)C2CC(c3ccccc3F)=NO2)cc1 (centres undefined)	none
CCc1nn(-c2ccc(Cl)c(Cl)c2)c(CC)c1C(=O)N1CCN(CC)CC1	mHTT CaM bind 65.9
Cc1cccc(CSc2nc3c(c(=O)[nH]2)CN(Cc2ccccc2)CC3)c1	none
CCNS(=O)(=O)c1cccnc1Nc1cccc(Cl)c1	none
CCn1cc(CN2CCCC(c3nncn3-c3ccccc3)C2)cn1 (centres undefined)	none
Cc1cc(-c2nnc(NC(=O)C3CCCN(S(=O)(=O)c4cccs4)C3)o2)nn1C (centres undefined)	mHTT CaM bind 51.2
O=C(Nc1ccc(Cl)c(-c2nc3ccccc3[nH]2)c1)c1ccc(Br)o1	none
COc1ccc(C2=NOC(C(=O)Nc3ccc4c(c3)OCO4)C2)cc1OC (centres undefined)	mHTT CaM bind 55
COc1ccc(C2/C=C\CN(Cc3ccco3)CC(=O)N2Cc2ccc(F)cc2)cc1 (centres undefined)	mHTT CaM bind 60.6
